Assay outcomes: PubChem, The Scripps Research Institute Molecular Screening Center
This is a sample that favours compounds with a hit; in the whole collection about 4.1% have one here.
ssDAF12 agonist: activates DAF-12 receptor from parasite S. stercoralis; HEK293 ssDAF-12/GRIP1 lit1-tk-luc reporter, luminescence; % of 3 µM dafachronic acid response; activation, % at 6.8 µM; 370,000 compounds, 1% hits;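 active = activation above the mean over all tested compounds plus 3 SD, cut at about 0.9% in these data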
DAX1 inh-1: blocks DAX1 repression of SF-1 activated StAR promoter; HEK293T StAR-luciferase reporter, SF-1/DAX-1 repression relief; 370,000 compounds, 1.1% hits; inhibition, % at 6.8 µM; AID 652010;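 active = inhibition above the mean over all tested compounds plus 3 SD, cut at about 3.6% in these data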;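 note: higher inhibition means more luminescence from relief of DAX-1 repression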
hcDAF-12 act: H. contortus DAF-12 activation, primary screen; HEK293 hcDAF-12 lit1-tk-luc reporter, luminescence; 0% DMSO, 100% Δ7-dafachronic acid; 370,000 compounds, 1.4% hits; AID 652067; activation, % at 6.8 µM;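 active = activation above the mean of all tested compounds plus 3 SD, cut at about 5.5% in these data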
DAX1 inh-2: inhibits human nuclear receptor DAX1 | HEK293 Gal4-DAX1 luciferase reporter, luminescence | AID 504766 | inhibition, % at 6.75 µM | 340,000 compounds, 0.99% hits;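 active = inhibition above the mean over all tested compounds plus 3 SD, cut at about 4.2% in these data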;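 note: inhibition shows as a rise in luminescence from relieved DAX1 repression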
Target sequence (P51843 207-470 limits assumed): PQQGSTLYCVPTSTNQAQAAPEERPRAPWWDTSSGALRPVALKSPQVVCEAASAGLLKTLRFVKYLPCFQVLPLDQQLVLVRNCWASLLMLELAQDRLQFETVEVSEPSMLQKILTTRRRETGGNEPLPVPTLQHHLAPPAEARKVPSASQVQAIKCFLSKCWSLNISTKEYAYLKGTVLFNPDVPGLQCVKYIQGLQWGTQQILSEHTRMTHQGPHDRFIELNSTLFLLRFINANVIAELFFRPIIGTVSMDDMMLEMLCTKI
hgDAF12 agonist: agonists of H. glycines DAF-12 nuclear receptor. HEK293 GAL4-hgDAF12 UAS-luciferase reporter, agonist luminescence; normalized to butyrate control. activation, % at 6.8 µM. 370,000 compounds, 1.8% hits. AID 687014;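 active = activation above a cutoff set at the mean of all screened compounds plus 3 SD, cut at about 10% in these data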
DAX1 conf: NR0B1 (human) inhibition, confirmation | inhibition, % at 6.8 µM | HEK293T StAR-promoter luciferase reporter, SF-1/DAX-1 repression | AID 652134 | 2,400 compounds, 87% hits | shares compounds with DAX1 inh-1;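 active = inhibition above the average of every tested compound plus 3 SD, cut at about 3.8% in these data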;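 note: active compounds raise luminescence by relieving repression of the StAR reporter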
Target sequence (P51843 whole entry, looked up): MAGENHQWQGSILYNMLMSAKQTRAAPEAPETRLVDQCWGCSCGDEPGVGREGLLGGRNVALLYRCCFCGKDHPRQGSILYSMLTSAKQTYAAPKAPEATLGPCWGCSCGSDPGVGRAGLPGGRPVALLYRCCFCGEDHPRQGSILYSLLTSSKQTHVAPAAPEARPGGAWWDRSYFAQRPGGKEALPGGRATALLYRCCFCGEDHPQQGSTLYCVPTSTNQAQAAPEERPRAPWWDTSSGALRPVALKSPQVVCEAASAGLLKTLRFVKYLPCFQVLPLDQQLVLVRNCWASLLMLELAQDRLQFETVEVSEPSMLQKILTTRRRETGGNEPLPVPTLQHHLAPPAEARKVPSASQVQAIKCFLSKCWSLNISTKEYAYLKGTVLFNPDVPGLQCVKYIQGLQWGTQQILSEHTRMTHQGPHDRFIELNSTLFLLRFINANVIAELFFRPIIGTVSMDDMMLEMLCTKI
SF1 AF2mut Luc: counter-screen for DAX1 inhibitors: nonselective inhibitors with SF-1 AF2 mutant. shares compounds with DAX1 inh-1. inhibition, % at 6.8 µM. HEK293 StAR-luciferase, luminescence. 2,400 compounds, 78% hits;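 active = inhibition above the mean of all tested compounds plus 3 SD, cut at about 3% in these data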
LXRb hcDAF ctr: counter-screen for hcDAF-12 agonists: agonists of human LXR-beta. AID 743027. activation, % at 6.8 µM. 3,400 tested, under 10 active. HEK293 Gal4-LXR tk-luc reporter, luminescence, 24 h; normalized: DMSO 0%, positive control 100%. shares compounds with hcDAF-12 act;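 active = mean percent activation of the reporter above a cutoff set as the average over tested compounds plus their standard deviation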
hcDAF12 conf: hcDAF-12 agonism, confirmation assay. activation, % at 6.8 µM. 3,400 compounds, 61% hits. shares compounds with hcDAF-12 act. HEK293 hcDAF-12 lit1-tk-luc reporter, luminescence; % of Δ7-dafachronic acid response;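 active = mean activation across triplicate tests above the threshold derived from the earlier primary screen, cut at about 5.5% in these data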
hgDAF12 conf: hgDAF-12 agonism, confirmation assay. HEK293 GAL4-hgDAF12 luciferase reporter, agonist mode; percent of butyrate response. shares compounds with hgDAF12 agonist. 3,300 compounds, 80% hits. activation, % at 6.8 µM;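 active = mean activation over triplicate wells above the hit cutoff derived from the earlier primary screen, cut at about 11% in these data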
LXRb DAF12 ctr: activates human LXR-beta, counter-screen for DAF-12 agonists; shares compounds with hgDAF12 agonist; HEK293 Gal4-LXR luciferase reporter, 24 h; activation, % at 6.8 µM; 3,300 tested, under 10 active; AID 743051;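 active = mean activation of the triplicate above a set limit carried over from the primary screen, none filed active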
Large screens that a line does not name were inactive (follow-up assays come after a bar, where shown).

COc1ccc(N=C2C(=Nc3ccc(OC)cc3)N(c3ccccc3)C(=S)N2C(=O)c2ccc(Cl)cc2)cc1	DAX1 inh-1 4.5, hgDAF12 agonist 15 | DAX1 conf 6.0 | SF1 AF2mut Luc 5.8 | hgDAF12 conf 18 | LXRb DAF12 ctr inactive
O=C(Nc1nnc(-c2ccccc2F)s1)C1CCCO1 (stereo not given)	none
Cc1cnc2nc(-c3ccccc3)ccc2c1	ssDAF12 agonist 1.0, DAX1 inh-1 8.2, hcDAF-12 act 6.8, hgDAF12 agonist 17 (no result: DAX1 inh-2) | DAX1 conf 11 | SF1 AF2mut Luc 6.8 | LXRb hcDAF ctr inactive | hcDAF12 conf 6.6 | hgDAF12 conf 19 | LXRb DAF12 ctr inactive
C=CCN1C(=O)[C@@H](CC(=O)NCCc2ccccc2OC)[C@]2(C(=O)OC)CCCCC=C12	none (no result: DAX1 inh-2)
CCN1CCCC1CNC(=O)c1cc(COc2ccc(C)c(C)c2)on1 (stereo not given)	none
COc1ccc2cc(CCC(C)=O)ccc2c1	DAX1 inh-1 5.2, hgDAF12 agonist 14 | DAX1 conf 9.6 | SF1 AF2mut Luc 7.9 | hgDAF12 conf 16 | LXRb DAF12 ctr inactive
O=C(/C=C(\Nc1ccccc1)c1ccccc1)c1ccccc1	none (no result: DAX1 inh-2)
Cc1ccc(/C(N)=N/OC(=O)c2cccs2)cc1	ssDAF12 agonist 1.0, DAX1 inh-1 6.5, hcDAF-12 act 12, hgDAF12 agonist 21 | DAX1 conf 5.9 | SF1 AF2mut Luc 5.1 | LXRb hcDAF ctr inactive | hcDAF12 conf inactive | hgDAF12 conf 17 | LXRb DAF12 ctr inactive
COc1cc(/C=C/C(=O)c2c(O)cc(C)oc2=O)cc(OC)c1O	none
COc1ccc(Cc2c(-c3cccc(Cl)c3)nc3c(C)cc(Br)cn23)c(C)c1	none (no result: DAX1 inh-2)
COc1ccc(CNC(=O)O[C@H]2CC[C@@]34CCCN3C(=O)CCC[C@H]4[C@H]2C)cc1	none (no result: DAX1 inh-1, DAX1 inh-2)
COc1ccc(Cl)cc1C(=O)Nc1ccc(NC(C)=O)cc1	none
OC(c1ccc(F)cc1)c1nc(-c2cnc3ccccc3c2)cs1 (stereo not given)	DAX1 inh-1 5.1, hcDAF-12 act 6.6, hgDAF12 agonist 16 (no result: DAX1 inh-2) | DAX1 conf 11 | SF1 AF2mut Luc 8.1 | LXRb hcDAF ctr inactive | hcDAF12 conf 7.9 | hgDAF12 conf 19 | LXRb DAF12 ctr inactive
COc1cc(O)cc(/C=C/c2ccccc2)c1	DAX1 inh-1 4.6, hgDAF12 agonist 15 | DAX1 conf 9.3 | SF1 AF2mut Luc 5.5 | hgDAF12 conf 16 | LXRb DAF12 ctr inactive
CCOC(=O)c1sc2nc3c(cc2c1N)COC(C)(CC)C3 (stereo not given)	DAX1 inh-1 4.8, hcDAF-12 act 9.3, hgDAF12 agonist 14 | DAX1 conf 14 | SF1 AF2mut Luc 6.0 | LXRb hcDAF ctr inactive | hcDAF12 conf 6.1 | hgDAF12 conf 18 | LXRb DAF12 ctr inactive
O=[N+]([O-])c1ccc2nc(-c3ccc(Cl)cc3)n(OCc3ccccc3)c2c1	none
CC1CCN(C(=O)c2[nH]cnc2C(=O)N(C)CCO)CC1	none (no result: DAX1 inh-2)
O=C(NCCc1ccccc1)c1ccccc1NC(=O)C1CCCCC1C(=O)O (stereo not given)	DAX1 inh-1 4.9, hcDAF-12 act 9.3, hgDAF12 agonist 18 (no result: DAX1 inh-2) | DAX1 conf 5.4 | SF1 AF2mut Luc 4.3 | LXRb hcDAF ctr inactive | hcDAF12 conf inactive | hgDAF12 conf 14 | LXRb DAF12 ctr inactive
Cc1cccnc1NC(=O)Cn1nc(-c2ccccc2)oc1=S	ssDAF12 agonist 1.0, DAX1 inh-1 4.9, hgDAF12 agonist 19 | DAX1 conf 12 | SF1 AF2mut Luc 7.5 | hgDAF12 conf 17 | LXRb DAF12 ctr inactive
CC(C)c1ccc(/C=C/c2ccc(=O)n(C)n2)cc1	DAX1 inh-1 5.3, hcDAF-12 act 6.4, hgDAF12 agonist 19 | DAX1 conf 6.7 | SF1 AF2mut Luc 3.4 | hgDAF12 conf 14 | LXRb DAF12 ctr inactive
Cc1ccc(S(=O)(=O)SCCCSS(=O)(=O)c2ccc(C)cc2)cc1	none
N/C(=N\OC(=O)COc1ccc(Cl)cc1Cl)c1ccccn1	DAX1 inh-1 5.3, hcDAF-12 act 6.4, hgDAF12 agonist 16 | DAX1 conf 19 | SF1 AF2mut Luc 7.2 | hgDAF12 conf 15 | LXRb DAF12 ctr inactive
COC(=O)c1ccc(-c2nc3ccccc3[nH]2)cc1	DAX1 inh-1 5.3, hgDAF12 agonist 15 | DAX1 conf 18 | SF1 AF2mut Luc 9.4 | hgDAF12 conf 13 | LXRb DAF12 ctr inactive
O=C(/C(C=Nc1ccc(Br)cc1)=C(/O)c1ccco1)C(F)(F)F	DAX1 inh-1 5.3, hgDAF12 agonist 19 | DAX1 conf 17 | SF1 AF2mut Luc inactive | hgDAF12 conf 16 | LXRb DAF12 ctr inactive
CCn1c(SCc2nc3ccccc3s2)nnc1-c1cccs1	none
COC(=O)CSc1nc2ccc(C)cc2cc1C#N	ssDAF12 agonist 1.4, DAX1 inh-1 8.8, hcDAF-12 act 7.2, DAX1 inh-2 5.9, hgDAF12 agonist 26 | DAX1 conf 19 | SF1 AF2mut Luc 11 | LXRb hcDAF ctr inactive | hcDAF12 conf inactive | hgDAF12 conf 20 | LXRb DAF12 ctr inactive
CCOC(=O)N1C(=O)C[C@](Sc2ccc(OC)cc2)(C(=O)N2CCCC2)[C@H]1c1ccc(OC)cc1	none (no result: DAX1 inh-2)
CC(=O)CSc1nc2cc3c(cc2cc1C#N)OCCO3	DAX1 inh-1 7.9, hcDAF-12 act 12, hgDAF12 agonist 27 | DAX1 conf 14 | SF1 AF2mut Luc 4.9 | LXRb hcDAF ctr inactive | hcDAF12 conf 10 | hgDAF12 conf 19 | LXRb DAF12 ctr inactive
Cc1nn2cc(-c3ccccc3)nc2s1	DAX1 inh-1 5.7, hgDAF12 agonist 14 | DAX1 conf 10 | SF1 AF2mut Luc 7.5 | hgDAF12 conf 15 | LXRb DAF12 ctr inactive
COc1ccc(NC(=O)c2cc(-c3ccco3)on2)c(OC)c1	none
Nc1[nH]c(N=NC(=O)c2ccccc2)c2ccccc12	none
C=CC(=O)NC(C)(C)Cc1ccccc1	none
